Test [1] in a line: qHTS assay to identify small molecule agonists of the estrogen receptor alpha (ER-alpha) signaling pathway in the presence of an antagonist - cell viability counter screen (AID 1259386).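 Note: cells exposed to compounds for 22 h at 37 °C before the viability read; nearly all actives have a fitted effect of over 30% in size.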 Note: potency is the fitted concentration of half-maximal effect. In short, it runs like this:
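Using estrogen-depleted VM7Luc4E2 cells, the 15-concentration compound series was applied together with 10.0nM ICI-182,780 and incubated 22hr at 37C/5% CO2. Cell viability was then scored by CellTiter-Fluor.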
In general terms: In qHTS, concentration-response curves come from the screen itself.

Test [2] concerns the target Progesterone receptor (Homo sapiens) (UniProt P06401). Kind of test: qHTS assay to identify small molecule agonists of the progesterone receptor (PR) signaling pathway (AID 1346784; calls by dose curve; note: nearly all actives have a fitted effect of over 30% in size). In short, it runs like this: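 Using charcoal-stripped serum (2%) to limit endogenous steroids, PR-UAS-bla HEK 293T cells received compounds for 16 hr at 37C after 6 hr plating; beta-lactamase FRET fluorescence was recorded following 2 hr substrate loading at room temperature.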

Test [3] shares this target. Kind of test: qHTS assay to identify small molecule antagonists of the progesterone receptor (PR) signaling pathway (AID 1346795; active = well fitted inhibition curve with a large enough effect in the signal ratio in the repeat runs, not every such curve was filed as active; the % refers to the signal ratio; note: potency is the fitted concentration of half-maximal effect). A digest of the protocol: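 Inhibition of R5020-induced (1 nM final) beta-lactamase reporter signal in PR-UAS-bla HEK293T cells was scored by FRET fluorescence after overnight (16 hr) compound treatment.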
Test [4] is described as follows: qHTS assay to identify small molecule antagonists of the progesterone receptor (PR) signaling pathway - cell viability counter screen (AID 1346798). Note: nearly all actives have a fitted effect of over 50% in size. Note: potency is the fitted concentration of half-maximal effect. A digest of the protocol: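 ATP content as viability readout: CellTiter-Glo luminescence, 30 min room temperature, in PR-UAS-bla HEK293T cells after 16 hr compound/R5020 treatment at 37C and 5% CO2.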
A short description of test [5]: qHTS assay to identify small molecule agonists of the progesterone receptor (PR) signaling pathway - cell viability counter screen (AID 1346799; calls by dose curve; note: nearly all actives have a fitted effect of over 45% in size; note: potency is the fitted concentration of half-maximal effect). A digest of the protocol:
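Cytotoxicity in PR-bla HEK293T cells: 16 h compound, 37C; CellTiter-Glo added post-FRET read; luminescence after 30 min RT.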

Test [6] is described as follows: qHTS assay to identify small molecule antagonists of the TGF-beta/Smad signaling pathway - cell viability counter screen (AID 1346824). Note: nearly all actives have a fitted effect of over 50% in size. In short, it runs like this: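 Cytotoxicity counter-screen run in the same wells as the beta-lactamase Smad reporter read: CellTiter-Glo luminescence after 30 min at room temperature. HEK 293T SBE-bla cells had 5 hr compound exposure at 37 C with TGF-beta1 (0.25 ng/mL stock).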

The nature of test [7]: qHTS assay to identify small molecule agonists of the TGF-beta/Smad signaling pathway - cell viability counter screen (AID 1346829). Note: nearly all actives have a fitted effect of over 45% in size. Note: potency is the fitted concentration of half-maximal effect. A digest of the protocol: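 Same-well cytotoxicity: CellTiter-Glo added after the 2 hr room-temperature beta-lactamase substrate step, luminescence measured 30 min later; cells had 5 hr of compound at 37 C.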
Test [8] is described as follows: qHTS assay to identify small molecule agonists of the TGF-beta/Smad signaling pathway (AID 1346859; active = well fitted activation curve with a large enough effect in the signal ratio in the repeat runs, not every such curve was filed as active; the % refers to the signal ratio; note: series mostly up to about 77 µM). A digest of the protocol: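 Stable Smad binding element-beta-lactamase HEK 293T cells; 5 hr compound exposure at 37 C under 5% CO2; 2 hr room-temperature substrate step; fluorescence excited at 405 nm, collected at 460 nm and 530 nm.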
In test [9] the target is Thyrotropin-releasing hormone receptor (Homo sapiens) (UniProt P34981). Kind of test: qHTS assay to identify small molecule antagonists of the thyrotropin-releasing hormone receptor (TRHR) signaling pathway (AID 1346877; active = well fitted inhibition curve with a large enough effect in the repeat runs, not every such curve was filed as active; note: series mostly up to about 51 µM). In short, it runs like this:
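Calcium signal in dye-loaded TRHR/HEK293 cells; compounds added 5 min before TRH (1 nM final); fluorescence monitored 3 min at 1 s steps.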

For test [10] the target is unchanged. Kind of test: qHTS assay to identify small molecule agonists of the thyrotropin-releasing hormone receptor (TRHR) signaling pathway (AID 1346891; calls by dose curve;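 note: HEK293 cells expressing TRHR with calcium dye readout; series mostly up to about 58 µM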). In short, it runs like this: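 In 1536-format, 1500 TRHR-Hek293 cells per well grew 18 h, took up calcium dye for 2 h at 37 °C, received compound, and were read kinetically; 15-point titrations, triplicates.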

Each structure is given as a SMILES string. “And” between values parts separate entries of the source, which are not always exact repeats. Equal values may be shown once. Inconclusive results are not listed. Some structures have more than one record in an assay (separate samples or runs), and their calls can disagree. The source made the active and inactive calls. Unless noted, calls come from the whole dose curve; as a rule, active = well fitted curve in the direction sought with a large enough effect in the repeat runs; inconclusive = weak or mixed curves; inactive = no such curve, though single readings can be large; an effect the other way counts as inactive or inconclusive.

Experimental findings from PubChem BioAssay (Tox21) are described below.

Sequence of Progesterone receptor (Homo sapiens) (P06401 whole entry, looked up): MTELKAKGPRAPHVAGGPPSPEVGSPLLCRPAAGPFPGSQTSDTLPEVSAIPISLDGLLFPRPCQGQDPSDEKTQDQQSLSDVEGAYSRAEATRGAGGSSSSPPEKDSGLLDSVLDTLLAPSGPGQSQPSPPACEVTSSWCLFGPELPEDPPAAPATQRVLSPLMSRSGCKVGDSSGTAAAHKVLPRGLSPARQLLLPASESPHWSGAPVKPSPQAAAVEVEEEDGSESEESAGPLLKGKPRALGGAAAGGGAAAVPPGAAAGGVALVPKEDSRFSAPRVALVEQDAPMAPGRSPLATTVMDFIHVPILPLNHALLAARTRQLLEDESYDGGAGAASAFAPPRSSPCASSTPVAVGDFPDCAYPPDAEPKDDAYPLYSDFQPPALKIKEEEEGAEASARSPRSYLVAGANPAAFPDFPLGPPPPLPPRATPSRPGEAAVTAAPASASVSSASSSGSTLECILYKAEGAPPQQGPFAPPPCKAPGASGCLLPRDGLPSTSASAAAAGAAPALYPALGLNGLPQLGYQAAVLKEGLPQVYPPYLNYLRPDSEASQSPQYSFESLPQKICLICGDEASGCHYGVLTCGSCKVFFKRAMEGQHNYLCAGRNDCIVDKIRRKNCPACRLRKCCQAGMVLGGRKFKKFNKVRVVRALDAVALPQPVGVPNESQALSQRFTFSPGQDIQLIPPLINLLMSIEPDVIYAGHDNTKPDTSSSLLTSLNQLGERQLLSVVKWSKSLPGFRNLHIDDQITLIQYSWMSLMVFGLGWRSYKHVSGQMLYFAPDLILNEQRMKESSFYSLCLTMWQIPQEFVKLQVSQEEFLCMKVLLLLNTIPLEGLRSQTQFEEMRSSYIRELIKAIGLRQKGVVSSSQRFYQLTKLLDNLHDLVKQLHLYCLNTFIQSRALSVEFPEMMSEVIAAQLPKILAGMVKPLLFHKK
Sequence of Thyrotropin-releasing hormone receptor (Homo sapiens) (P34981 whole entry, looked up): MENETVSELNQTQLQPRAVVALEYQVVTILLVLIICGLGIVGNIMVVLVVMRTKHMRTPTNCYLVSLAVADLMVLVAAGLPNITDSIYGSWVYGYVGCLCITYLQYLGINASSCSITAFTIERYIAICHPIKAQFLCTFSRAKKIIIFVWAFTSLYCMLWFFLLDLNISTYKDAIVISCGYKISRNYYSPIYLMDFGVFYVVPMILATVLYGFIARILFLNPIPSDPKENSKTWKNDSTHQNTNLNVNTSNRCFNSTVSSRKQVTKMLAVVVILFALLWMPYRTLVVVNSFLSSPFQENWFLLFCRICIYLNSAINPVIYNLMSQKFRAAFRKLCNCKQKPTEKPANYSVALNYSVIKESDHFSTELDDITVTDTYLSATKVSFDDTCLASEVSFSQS

As for `CC(C)OS(C)(=O)=O`, the Potency entry in test [1], in [2], in [3], in test [4], in test [5] and in test [6] was “inactive” throughout. Further, the Potency entry in test [7], in [9] and in test [10] was “inactive” in each case. The outcome in [8] was inactive.
As to `ClCc1ccccc1CCl`, the Potency entry in test [1], in test [2], in test [3], in test [4], in test [5] and in test [6] was “inactive” each time. Also, the Potency entry in [7], in test [9] and in test [10] was “inactive” in each case. Also, in [8], the result was inactive.
In the case of `Cl/C=C\CCl`, the Potency entry in test [1], in [2], in test [3], in [4], in test [5] and in test [6] was “inactive” each time. Further, the Potency result in test [7] was “inactive”. The compound was called inactive in test [8].
Turning to `Clc1ccc(COC(Cn2ccnc2)c2ccc(Cl)cc2Cl)cc1` (centres undefined), the Potency is 50.8 µM (active) and 68.3 µM (active) and inactive in test [1]; 5.31 µM (active) in test [3]; 18 µM (active) and 27.2 µM (active) and 6.68 µM (active) in [4]; 45.3 µM (active) and 15.3 µM (active) and 5.96 µM (active) in test [5]; 40.7 µM (active) in [7]. Besides, the Potency entry in test [2] and in test [6] was “inactive” in each case. Besides, in [8], the compound was classed as inactive.
In the case of `CCCCCCCCCBr`, the Potency result in test [1], in test [2], in test [3], in [4], in test [5] and in [6] was “inactive” throughout. The Potency entry in test [7], in [9] and in [10] was “inactive” throughout. For the same compound, in test [8], the result was inactive.
Take `CCCCCCCCCCCCCN1CC(C)OC(C)C1` (centres undefined): the Potency result in [1], in [2], in test [3], in [4], in test [5] and in test [6] was “inactive” each time. Moreover, the Potency entry in test [7], in [9] and in [10] was “inactive” each time. Also, the call in test [8] was inactive.
With `N#CCCO`, the Potency result in [1], in [2], in [3], in test [4], in test [5] and in [6] was “inactive” in each case. Besides, the Potency result in test [7], in test [9] and in [10] was “inactive” throughout. The call in test [8] was inactive.
As to `c1ccc(OCC2CO2)cc1` (centres undefined), the Potency result in [1], in test [2], in test [3], in test [4], in [5] and in test [6] was “inactive” in each case. Further, the Potency entry in test [7] is “inactive”. Moreover, the outcome in [8] was inactive.
Consider `FC(Cl)(Cl)Cl`, for which the Potency result in test [1], in test [2], in test [3], in [4], in test [5] and in test [6] was “inactive” in each case. The Potency result in test [7] and in test [10] was “inactive” throughout. For the same compound, in test [8], the call was inactive.
Consider `O=C/C(Cl)=C(/Cl)C(=O)O`, for which the Potency entry in test [1], in test [2], in test [3], in test [4], in test [5] and in test [6] was “inactive” throughout. The Potency entry in test [7], in [9] and in [10] was “inactive” in each case. Besides, in test [8], the compound was called inactive.
Consider `C1CCC2CCCCC2C1` (centres undefined), for which the Potency entry in test [1], in test [2], in test [3], in test [4], in [5] and in [6] was “inactive” each time. Also, the Potency result in test [7], in test [9] and in test [10] was “inactive” in each case. Moreover, the outcome in test [8] was inactive.
With `BrCBr`, the Potency result in [1], in test [2], in test [3], in test [4], in [5] and in [6] was “inactive” each time. For the same compound, the Potency result in test [7], in test [9] and in test [10] was “inactive” throughout. The compound was called inactive in [8].
`SCc1ccco1`: the Potency result in test [1], in test [2], in test [3], in test [4], in [5] and in [6] was “inactive” in each case. Besides, the Potency entry in [7] and in test [10] was “inactive” throughout. In test [8], the compound was called inactive.
In the case of `ClC(Cl)=C(Cl)Cl`, the Potency entry in [1], in test [2], in test [3], in [4], in test [5] and in test [6] was “inactive” throughout. Besides, the Potency entry in [7] and in test [10] was “inactive” in each case. Also, in test [8], the call was inactive.
Take `Oc1ccccc1Br`: the Potency result in test [1], in test [2], in test [3], in test [4], in test [5] and in [6] was “inactive” throughout. In test [7], the Potency result was “inactive”. Moreover, the result in [8] was inactive.
For the compound `CN(C)CCc1c[nH]c2ccc(O)cc12`, the Potency entry in test [1], in test [2], in [5], in test [6], in [7] and in test [9] was “inactive” in each case. Further, the Potency entry in test [10] was “inactive”. Besides, the Potency in test [3] was 53.2 µM (active); in test [4] it was 42.3 µM (active). Moreover, the compound was called inactive in test [8].
With `NNC(=O)c1ccccc1`, the Potency entry in test [1], in [2], in [3], in [4], in test [5] and in test [6] was “inactive” each time. Moreover, the Potency entry in test [7], in test [9] and in test [10] was “inactive” each time. In test [8], the result was inactive.
As to `CCc1cc(C)cc(CC)c1-c1c(OC(=O)C(C)(C)C)n2n(c1=O)CCOCC2`, in test [1], the Potency is 34.4 µM (active). Moreover, the Potency entry in [2], in test [3], in test [4], in [5], in [6] and in test [7] was “inactive” each time. The Potency result in [9] and in test [10] was “inactive” in each case. Further, in test [8], the outcome was inactive.
As for `BrCC(Br)c1ccccc1` (centres undefined), the Potency entry in test [1], in test [2], in [3], in test [4], in test [5] and in [6] was “inactive” in each case. In addition, the Potency entry in [7] is “inactive”. Moreover, the compound was classed as inactive in test [8].
Turning to `CC(C)CCCCCOC(=O)c1ccccc1C(=O)OCCCCCC(C)C`, the Potency entry in [1], in [2], in [3], in test [4], in test [5] and in test [6] was “inactive” each time. Further, the Potency result in [7], in [9] and in test [10] was “inactive” in each case. Also, the compound was classed as inactive in test [8].
On to `ClCCN1CCOCC1`, for which the Potency result in test [1], in test [2], in [3], in test [4], in [5] and in test [6] was “inactive” throughout. The Potency result in [7], in test [9] and in [10] was “inactive” each time. Besides, the outcome in test [8] was inactive.
Regarding `CCOP(=S)(OCC)OC(Cl)C(Cl)(Cl)Cl` (centres undefined), the Potency entry in test [1], in test [2], in test [3], in test [4], in [5] and in [6] was “inactive” each time. Further, in test [7], the Potency entry was “inactive”. The compound was called inactive in test [8].
Regarding `Cc1ccc(OP(=O)(Oc2ccccc2)Oc2ccccc2)cc1`, the Potency result in test [1], in test [2], in [4], in [5], in test [6] and in test [7] was “inactive” each time. In test [10], the Potency entry was “inactive”. Besides, the Potency in [3] was 15.6 µM (active). Moreover, the result in test [8] was inactive.
For the compound `CC(C)C(=O)Cl`, the Potency entry in [1], in test [2], in test [3], in test [4], in [5] and in [6] was “inactive” each time. Also, the Potency result in test [7], in [9] and in [10] was “inactive” throughout. For the same compound, in test [8], the call was inactive.
Take `N#CCc1ccc(Cl)cc1`: the Potency entry in test [1], in test [2], in test [3], in test [4], in [5] and in test [6] was “inactive” throughout. Moreover, the Potency result in test [7], in test [9] and in [10] was “inactive” throughout. The call in test [8] was inactive.
